# From PubChem BioAssay (NCATS)
# Inconclusive results are not listed. Entries that show only a call come without a potency. The source made the active and inactive calls. Calls follow the shape of the dose curve; as a rule, active = well fitted curve in the direction sought with a large enough effect; inconclusive = small, poorly fitted or top-dose-only effect, or another doubt; inactive = no such curve, though single readings can be large; an effect the other way counts as inactive or inconclusive.
# Assays:
# [1] = target: Glutathione peroxidase 1 (Homo sapiens) (UniProt P07203); experiment: Primary qHTS Assay for Inhibitors of Recombinant Selenoprotein Glutathione Peroxidase 1 (GPX1) (AID 1845191); conditions: recombinant GPX1, GR-coupled NADPH fluorescence, 15 min; series mostly up to 48.8 µM; also: nearly all actives have a fitted effect of over 65% in size
# Chain of Glutathione peroxidase 1 (Homo sapiens) (P07203 whole entry, looked up): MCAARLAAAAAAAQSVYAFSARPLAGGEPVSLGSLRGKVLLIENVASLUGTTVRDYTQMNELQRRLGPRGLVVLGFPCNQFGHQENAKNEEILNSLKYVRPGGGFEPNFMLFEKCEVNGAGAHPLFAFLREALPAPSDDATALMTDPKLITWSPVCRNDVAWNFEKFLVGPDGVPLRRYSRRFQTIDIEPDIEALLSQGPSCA
# Summary of the method: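 GPX1 10 nM, GR 100 nM, GSH 1 mM, NADPH 0.5 mM, CHP 0.5 mM (final). 30-min cpd preincubation, RT. Ex340/Em450 read t=0, t=15 min.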
# [2] = target: Phospholipid hydroperoxide glutathione peroxidase GPX4 (Homo sapiens) (UniProt P36969); experiment: Primary qHTS Assay for Inhibitors of Recombinant Selenoprotein Glutathione Peroxidase 4 (GPX4) (AID 1845192); conditions: recombinant GPX4, GR-coupled NADPH fluorescence, 15 min; series mostly up to 50 µM; also: nearly all actives have a fitted effect of over 65% in size
# Chain of Phospholipid hydroperoxide glutathione peroxidase GPX4 (Homo sapiens) (P36969 whole entry, looked up): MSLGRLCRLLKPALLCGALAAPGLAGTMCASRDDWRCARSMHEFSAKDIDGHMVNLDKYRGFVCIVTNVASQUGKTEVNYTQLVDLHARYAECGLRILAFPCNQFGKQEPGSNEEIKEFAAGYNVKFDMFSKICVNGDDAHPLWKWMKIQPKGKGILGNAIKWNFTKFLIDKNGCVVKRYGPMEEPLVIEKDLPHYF
# Summary of the method: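 qHTS, GR-coupled: GPX4 200 nM + cpd 30 min RT → GSH 1 mM, NADPH 0.5 mM, GR 100 nM → CHP 0.5 mM start; fluor 340/450 at t0 and t15 min; no-enzyme wells as control.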
# [3] = target: Nuclear receptor subfamily 1 group I member 3 (Homo sapiens) (UniProt Q14994); experiment: Primary qHTS for antagonist of constitutive androstane receptor (CAR) against the NCATS DSHEA and TCM libraries (AID 1794836); conditions: CAR reporter cell assay, antagonist mode, luciferase; series mostly up to 40 µM
# Chain of Nuclear receptor subfamily 1 group I member 3 (Homo sapiens) (Q14994 whole entry, looked up): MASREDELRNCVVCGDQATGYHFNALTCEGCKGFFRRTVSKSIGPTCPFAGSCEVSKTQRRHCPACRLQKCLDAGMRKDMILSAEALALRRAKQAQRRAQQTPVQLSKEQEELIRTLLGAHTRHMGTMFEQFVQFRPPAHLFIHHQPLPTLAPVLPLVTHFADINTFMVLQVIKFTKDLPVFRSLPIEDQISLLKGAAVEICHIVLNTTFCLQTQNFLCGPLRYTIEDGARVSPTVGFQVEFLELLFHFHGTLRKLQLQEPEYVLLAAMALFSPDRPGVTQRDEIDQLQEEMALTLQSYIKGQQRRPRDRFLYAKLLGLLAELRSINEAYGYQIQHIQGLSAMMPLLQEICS
# Summary of the method: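 HepG2 cells stably carrying hCAR and a CYP2B6 luciferase reporter (2,500 cells/well) attached for 5 h, then received compounds with 48 uM CITCO for 24 h at 37C. ONE-Glo luminescence read antagonism; CellTiter-Fluor (405/540 nm) gave viability.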
# [4] = target: Metallo-beta-lactamase type 2 (Klebsiella pneumoniae) (UniProt C7C422); experiment: qHTS to identify inhibitors of the New Delhi Metallo-beta-lactamase (NDM): assay validation screen against the NCATS LOPAC Collection (AID 1794843); conditions: NDM-1 enzyme, nitrocefin hydrolysis, absorbance 485 nm; series mostly up to 38.4 µM;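 also: nitrocefin turnover by NDM-1 measured as 485 nm absorbance at plateau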
# Chain of Metallo-beta-lactamase type 2 (Klebsiella pneumoniae) (C7C422 whole entry, looked up): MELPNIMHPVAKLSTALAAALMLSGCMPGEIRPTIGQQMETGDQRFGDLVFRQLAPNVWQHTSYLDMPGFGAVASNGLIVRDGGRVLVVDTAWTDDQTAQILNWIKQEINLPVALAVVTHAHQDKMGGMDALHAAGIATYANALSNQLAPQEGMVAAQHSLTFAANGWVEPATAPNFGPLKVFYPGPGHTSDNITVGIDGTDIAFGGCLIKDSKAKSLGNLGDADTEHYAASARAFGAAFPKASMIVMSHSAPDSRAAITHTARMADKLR
# Summary of the method: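 Enzyme 2 nM final, 50 mM HEPES pH 7.0, 1 uM ZnSO4, 0.01% Tween20; cpds in DMSO, preincub w/ enzyme; + nitrocefin (50 uM stock); A485 at plateau; no-enzyme column as blank.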
# [5] = Quantitative High-Throughput drug screen in 47 multiple myeloma cell lines against the NCATS MIPE library collection: FR4_PLB cell viability assay (AID 1918924; also: nearly all actives have a fitted effect of over 35% in size); conditions: FR4_PLB myeloma cells viability, CellTiter-Glo ATP, 48 h; series mostly up to 45.8 µM
# Summary of the method: (§1)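 Relative luminescence from CellTiter-Glo served as the viability signal, referenced to DMSO-treated (100%) and cell-free medium (0%) controls. Treatment lasted 48 hours at 37C with 500 cells per well.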
# [6] = Quantitative High-Throughput drug screen in 47 multiple myeloma cell lines against the NCATS MIPE library collection: Delta47_JCRB cell viability assay (AID 1918925; also: nearly all actives have a fitted effect of over 45% in size; also: potency is read from the fitted curve at half-maximal effect); conditions: Delta47 myeloma viability, CellTiter-Glo ATP, 48 h; series mostly up to 45.8 µM
# Summary of the method: (§2)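 Myeloma cells (500 per well) were exposed to MIPE 4.0 compounds by pin transfer and incubated 48 hours at 37C, 5% CO2. Viability was read as ATP by CellTiter-Glo luminescence, normalised to DMSO (100%) and media-only (0%) wells.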
# [7] = Quantitative High-Throughput drug screen in 47 multiple myeloma cell lines against the NCATS MIPE library collection: EJM_DSMZ cell viability assay (AID 1918926; also: nearly all actives have a fitted effect of over 30% in size); conditions: EJM myeloma cell viability, CellTiter-Glo ATP, 48 h; series mostly up to 45.8 µM
# Summary of the method: as §2
# [8] = Quantitative High-Throughput drug screen in 47 multiple myeloma cell lines against the NCATS MIPE library collection: AMO1_DSMZ cell viability assay (AID 1918927; also: nearly all actives have a fitted effect of over 30% in size); conditions: AMO1 myeloma cells viability, CellTiter-Glo ATP luminescence, 48 h; series mostly up to 45.8 µM
# Summary of the method: as §2
# [9] = Quantitative High-Throughput drug screen in 47 multiple myeloma cell lines against the NCATS MIPE library collection: ARP1_JJKsccF8 cell viability assay (AID 1918928; also: nearly all actives have a fitted effect of over 40% in size; also: potency is read from the fitted curve at half-maximal effect); conditions: ARP1 myeloma cells viability, CellTiter-Glo ATP, 48 h; series mostly up to 45.8 µM
# Summary of the method: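 500 cells/well; MIPE 4.0 library pinned in; 48 h, 37 °C, 5% CO2; CellTiter-Glo ATP luminescence. Controls: DMSO = 100% viability, medium only = 0%.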
# [10] = Quantitative High-Throughput drug screen in 47 multiple myeloma cell lines against the NCATS MIPE library collection: ARD_JJKsccE7 cell viability assay (AID 1918929); conditions: ARD myeloma cell line viability, CellTiter-Glo, 48 h; series mostly up to 45.8 µM
# Summary of the method: as §2
# [11] = Quantitative High-Throughput drug screen in 47 multiple myeloma cell lines against the NCATS MIPE library collection: Karpas620_DSMZ cell viability assay (AID 1918959); conditions: Karpas620 myeloma viability, CellTiter-Glo ATP luminescence, 48 h; series mostly up to 45.8 µM; also: nearly all actives have a fitted effect of over 30% in size; also: potency is read from the fitted curve at half-maximal effect
# Summary of the method: as §1
# [12] = target: Luciferin 4-monooxygenase (Photinus pyralis) (UniProt P08659); experiment: Primary firefly luciferase (FLuc) qHTS assay for identification of artifact compounds. (AID 1845220); conditions: purified firefly luciferase, luminescence, 5 min; series mostly up to 54.1 µM; also: nearly all actives have a fitted effect of over 60% in size
# Summary of the method: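 In this counter-screen for luciferase artifacts, test compounds met substrate (10 uM each luciferin and ATP) before 10 nM enzyme started the reaction. Light output was measured 5 min later.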
# [13] = Primary fluorescence-based thiol-reactive (MSTI) qHTS assay for identification of artifact compounds. (AID 1845221); conditions: MSTI thiol-reactivity probe, 1 h; series mostly up to 53.8 µM;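 also: thiol-reactive compounds lower the probe fluorescence signal; nearly all actives have a fitted effect of over 65% in size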
# Summary of the method: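 Reactivity toward the thiol probe MSTI (4 uM) is scored by fluorescence at Ex/Em 525/598 nm after 1 h at room temperature. Acetyl-MSTI and MSTI define the activity scale.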
# [14] = Primary redox qHTS assay for identification of artifact compounds. (AID 1845223); conditions: Amplex Red/HRP redox cycling with DTT, fluorescence; series mostly up to 53.8 µM
# Summary of the method: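 Redox-cycling detection via DTT (250 uM final) oxidation coupled to Amplex Red (25 uM)/HRP (250 mU/mL) in HBSS. 15 min preincubation plus 30 min after DTT, room temperature. Ex/Em 525/598 nm; 4-parameter Hill fit against DMSO and 10 uM DA3003.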
# [15] = test system: Nanoluciferase (engineered Oplophorus gracilirostris luciferase); experiment: Primary Nanoluciferase (NLuc) qHTS assay for identification of artifact compounds. (AID 1845222); conditions: NLuc-conditioned medium, Nano-Glo luminescence, 5 min; series mostly up to 54.1 µM;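 also: NLuc secreted into diluted conditioned medium of S16 cells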
# Summary of the method: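 Using secreted nanoluciferase in S16 culture medium (0.22 um filtered, 1:55 dilution), compounds were preincubated 15 min at RT. Signal was generated with Nano-Glo reagent (1:100) over 5 min.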
# [16] = NCATS anti-infectives library activity on HEK293 viability as a counter-qHTS vs the C. elegans viability qHTS (AID 1745854); conditions: HEK293 viability counter-screen; series mostly up to 41.8 µM;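 also: HEK293 cells exposed to compounds for 24 hr before the viability read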
# Summary of the method: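 Compound titrations (final up to 41.7 uM) were incubated with HEK293 cells for 24 hr at 37C under 5% CO2. Viable cells were quantified with CellTiter-Glo after 10 min at ambient temperature.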
# [17] = target: Catechol O-methyltransferase (Homo sapiens) (UniProt P21964); experiment: Confirmatory Screen for Target Class Profiling of Small Molecule Inhibitors of Methyltransferases (AID 1745852); conditions: MTase-Glo luminescence, SAH detection, recombinant enzyme; measured here: COMT max response; stronger effect = lower value
# Chain of Catechol O-methyltransferase (Homo sapiens) (P21964 whole entry, looked up): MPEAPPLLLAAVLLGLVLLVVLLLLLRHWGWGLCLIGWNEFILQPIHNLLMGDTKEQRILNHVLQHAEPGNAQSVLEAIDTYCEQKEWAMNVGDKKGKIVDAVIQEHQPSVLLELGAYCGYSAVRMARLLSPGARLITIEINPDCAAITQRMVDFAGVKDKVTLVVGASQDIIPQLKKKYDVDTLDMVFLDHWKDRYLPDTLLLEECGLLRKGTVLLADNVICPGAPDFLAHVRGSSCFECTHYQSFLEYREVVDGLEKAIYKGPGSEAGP
# [18] = target: Guanidinoacetate N-methyltransferase (Homo sapiens) (UniProt Q14353); experiment: as above; conditions: MTase-Glo luminescence, SAH detection, recombinant enzyme; at 57.3 µM (top of the series)
# [19] = target: Nicotinamide N-methyltransferase (Homo sapiens) (UniProt P40261); experiment: as above; conditions: MTase-Glo luminescence, SAH detection, recombinant enzyme; measured here: NNMT max response; stronger effect = lower value
# Chain of Nicotinamide N-methyltransferase (Homo sapiens) (P40261 whole entry, looked up): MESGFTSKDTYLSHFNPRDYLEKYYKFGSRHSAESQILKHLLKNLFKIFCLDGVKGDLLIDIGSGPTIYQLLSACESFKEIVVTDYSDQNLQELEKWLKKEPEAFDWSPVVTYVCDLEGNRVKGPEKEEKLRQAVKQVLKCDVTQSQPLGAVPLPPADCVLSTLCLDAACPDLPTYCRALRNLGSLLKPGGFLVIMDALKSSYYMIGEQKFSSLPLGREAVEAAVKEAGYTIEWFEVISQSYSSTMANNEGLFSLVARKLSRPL
# [20] = target: Phenylethanolamine N-methyltransferase (Homo sapiens) (UniProt P11086); experiment: as above; conditions: MTase-Glo luminescence, SAH detection, recombinant enzyme; measured here: PNMT max response; stronger effect = lower value
# Chain of Phenylethanolamine N-methyltransferase (Homo sapiens) (P11086 whole entry, looked up): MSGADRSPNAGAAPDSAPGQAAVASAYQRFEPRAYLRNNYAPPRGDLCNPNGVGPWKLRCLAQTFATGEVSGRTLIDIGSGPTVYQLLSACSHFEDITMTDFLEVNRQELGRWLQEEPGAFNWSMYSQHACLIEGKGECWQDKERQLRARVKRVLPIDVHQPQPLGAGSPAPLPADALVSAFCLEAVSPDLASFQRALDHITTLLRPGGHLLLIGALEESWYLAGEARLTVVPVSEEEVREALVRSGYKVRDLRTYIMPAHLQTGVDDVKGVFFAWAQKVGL
compound,measurement,setting,value
CCC(CC)(CNC(=O)CCCO)c1cccc(OC)c1,Potency,[1],inactive
same,Potency,[2],inactive
C=CCc1ccc(O)c(OC)c1,outcome,[3],inactive
Cc1ccc(C(C)C)c(O)c1,outcome,[3],inactive
COC(=O)C(c1ccccc1)C1CCCCN1 (configuration not stated),Potency,[1],inactive
same,Potency,[2],inactive
Cc1ncsc1CCCl,outcome,[4],inactive
same,Potency,[1],inactive
same,Potency,[2],inactive
C[C@]12CC[C@H]3[C@@H](CCC4=CC(=O)CC[C@@H]43)[C@@H]1CC[C@@H]2OC(=O)CCC1CCCCC1,Potency,[1],inactive
COc1ccc2c(c1OC)C(=O)O[C@H]2[C@@H]1c2cc3c(cc2CCN1C)OCO3,outcome,[4],inactive
same,Potency,[1],inactive
same,Potency,[2],inactive
O=C(O)c1cc(O)c(O)c(O)c1,outcome,[3],inactive
CCC(C)C(C)(COC(N)=O)COC(N)=O (configuration not stated),Potency,[1],inactive
same,Potency,[2],inactive
CCC1(c2ccc(N)cc2)CCC(=O)NC1=O (configuration not stated),outcome,[4],inactive
same,Potency,[1],inactive
same,Potency,[2],inactive
same,Potency,[5],inactive
same,Potency,[6],inactive
same,Potency,[7],inactive
same,Potency,[8],inactive
same,Potency,[9],inactive
same,Potency,[10],inactive
same,Potency,[11],inactive
Nc1ccccc1,Potency,[1],inactive
same,Potency,[2],inactive
Nc1ccc(C(=O)O)cc1,outcome,[3],inactive
O=C1OC(c2ccc(O)c(S(=O)(=O)O)c2)(c2ccc(O)c(S(=O)(=O)O)c2)c2c(Br)c(Br)c(Br)c(Br)c21,Potency,[1],inactive
CC(NC(C)(C)C)C(=O)c1cccc(Cl)c1 (configuration not stated),outcome,[4],inactive
same,Potency,[1],inactive
same,Potency,[2],inactive
same,outcome,[12],inactive
same,outcome,[13],inactive
same,outcome,[14],inactive
same,Potency,[5],inactive
same,Potency,[7],inactive
same,Potency,[8],inactive
same,Potency,[9],13.2 µM (active)
same,Potency,[11],inactive
CC(C)[C@H]1C(=O)N2CCC[C@H]2[C@]2(O)O[C@](NC(=O)[C@@H]3C[C@@H]4c5cccc6[nH]cc(c56)C[C@H]4N(C)C3)(C(C)C)C(=O)N12,Potency,[1],inactive
CC(C)N(CCC(C(N)=O)(c1ccccc1)c1ccccn1)C(C)C (configuration not stated),outcome,[4],inactive
same,Potency,[1],inactive
same,Potency,[2],inactive
same,outcome,[12],inactive
same,outcome,[15],inactive
same,outcome,[14],inactive
C#CC(O)(C=CCl)CC (configuration not stated),Potency,[1],inactive
same,Potency,[2],inactive
CN1C(=O)CCS(=O)(=O)C1c1ccc(Cl)cc1 (configuration not stated),outcome,[4],inactive
same,Potency,[1],inactive
same,Potency,[2],inactive
same,Potency,[8],inactive
same,Potency,[10],inactive
same,Potency,[11],inactive
CC(C)(C)NCC(O)c1ccccc1Cl (configuration not stated),outcome,[16],inactive
same,outcome,[4],inactive
same,Potency,[1],inactive
same,Potency,[2],inactive
CCCCCCCCCCCCCCCC(=O)O,outcome,[3],inactive
CC(C)c1cccc(C(C)C)c1O,outcome,[4],inactive
same,Potency,[1],inactive
same,Potency,[2],inactive
same,Potency,[5],inactive
same,Potency,[6],inactive
same,Potency,[7],inactive
same,Potency,[8],inactive
same,Potency,[9],inactive
same,Potency,[10],inactive
same,Potency,[11],inactive
O=c1[nH]oc2c1CCNC2,outcome,[4],inactive
same,Potency,[1],inactive
same,Potency,[2],inactive
CCCCCN(C)CCC(O)(P(=O)(O)O)P(=O)(O)O,outcome,[4],inactive
same,Potency,[1],inactive
same,Potency,[2],inactive
O=C(O)CCCC[C@@H]1SC[C@@H]2NC(=O)N[C@@H]21,outcome,[3],inactive
NNC(=O)c1ccncc1,outcome,[3],inactive
CC(C)NC(C)C,Potency,[1],inactive
same,Potency,[2],inactive
C=CCC1(C(C)CC)C(=O)NC(=O)NC1=O (configuration not stated),Potency,[1],inactive
same,Potency,[2],inactive
CC(C)=CCC[C@@](C)(O)[C@H]1CC=C(C)CC1,outcome,[3],inactive
COC1CC(=C(c2cccs2)c2cccs2)C[N+](C)(C)C1 (configuration not stated),Potency,[1],inactive
same,Potency,[2],inactive
COc1c2c(cc3c1OCO3)CCN(C)C2,Potency,[1],inactive
same,Potency,[2],inactive
CN1C[C@H](C(=O)N[C@]2(C)O[C@@]3(O)[C@@H]4CCCN4C(=O)[C@H](Cc4ccccc4)N3C2=O)C=C2c3cccc4[nH]cc(c34)C[C@H]21,Potency,[1],inactive
O=C(CCCN1CCC2(CC1)C(=O)NCN2c1ccccc1)c1ccc(F)cc1,outcome,[4],inactive
same,Potency,[1],inactive
same,Potency,[2],inactive
O=P1(N(CCCl)CCCl)NCCCO1 (configuration not stated),outcome,[4],inactive
same,Potency,[1],inactive
same,Potency,[2],inactive
same,Potency,[5],inactive
same,Potency,[6],14.8 µM (active)
same,Potency,[10],inactive
same,Potency,[11],18.7 µM (active)
COc1cccc2c1C(=O)c1c(O)c3c(c(O)c1C2=O)C[C@@](O)(C(=O)CO)CC3OC1CC(N2CCOC(OC)C2)C(O)C(C)O1 (some centres not stated),Potency,[1],inactive
NCCc1ccc(O)cc1,activity,[17],-7.57%
same,"activity change, negative = inhibition",[18],0.255%
same,activity,[19],-9.22%
same,activity,[20],-8.79%
same,outcome,[4],inactive
same,Potency,[1],inactive
same,Potency,[2],inactive
O=C1c2ccccc2C(=O)c2ccccc21,outcome,[16],inactive
same,Potency,[1],inactive
same,Potency,[2],inactive
CCc1cc2c(s1)-n1c(C)nnc1CN=C2c1ccccc1Cl,Potency,[1],inactive
same,Potency,[2],inactive
